Screens (PubChem)
Not all results are given here.
aSyn 5UTR act: Activators working through SNCA 5'UTR binding (MLPCN); AID 1814; alpha-synuclein 5'UTR reporter, activators screen; 300,000 compounds, 7.1% hits; activity score, % (tested at 7.5 µM), hits read low; in the data active = activity score below about -60%
Active calls of the source: *.

SMILES | aSyn 5UTR act
COc1ccc(C(=O)C(OC(=O)c2ccccc2)c2ccccc2)cc1 (stereo not drawn) | -169*
Cc1oncc1-c1csc(-c2ccccc2)n1 | -82*
Cn1nnc2cc(C(=O)Nc3ccc(Cl)cc3)ccc21 | -117*
CC(=O)N1CCc2c(sc(NC(=O)C3COc4ccccc4O3)c2C(N)=O)C1 (stereo not drawn) | -74*
COc1ccccc1C(=O)Nc1nnc(SCC(=O)Nc2ccc3c(c2)oc2ccccc23)s1 | -152*
CC(C)C[C@@H](CSc1ccc(Br)cc1)N1CCN(CC(C)C)CCC1=O | -148*
Nc1nc(-c2cccnc2)nc2sc3c(c12)CCCC3 | -122*
O=c1cc(-c2ccc3c(c2)OCO3)oc2ccccc12 | -297*
Cn1c(=O)c2nc(-c3ccc(Cl)cc3Cl)oc2c2ccccc21 | -72*
O=C(NC1CCCCC1)c1noc2c1CCCCC2 | -90*
Cn1c(-c2nnn(-c3ccc(F)cc3)n2)cc2ccccc21 | -156*
Cc1noc(C)c1C(=O)Nc1nc2ccc(S(C)(=O)=O)cc2s1 | -70*
CC1(C)Cc2c(sc(NC(=O)COc3cccc4ccccc34)c2C#N)C(C)(C)N1 | 72
COc1cccc(NC(=S)Nc2ccc(Br)cc2Cl)c1 | -93*
Cc1cc(C)n(-c2nc3ccccc3c(=O)n2OCC(N)=O)n1 | -63*
CC(C)c1nnc(NC(=O)c2cccs2)s1 | -102*
Cc1cc(C)c2c(CCl)cc(=O)oc2c1 | 91
Fc1cccc2sc(N3CCCC3)nc12 | -79*
CCCCCCN1C=CC(=C2C(=O)c3ccccc3C2=O)C=C1 | 107
Cc1cc(Cl)c2oc(C(=O)N3CCN(c4cccc(C)n4)CC3)c(C)c2c1 | -127*
COc1cc(C(=S)N2CCCC2)ccc1OCc1ccc(C)cc1 | -116*
O=C(CSCc1ccccc1)Nc1cccc(F)c1 | -127*
CC(/C=C/c1ccc(N(C)C)cc1)=N\N=C1\NC(=O)CC(C(=O)Nc2ccccc2)S1 (stereo not drawn) | -73*
CCC(=O)Nc1cnc(NC(=O)c2cccc(F)c2)cc1C | -107*
Cc1cc(-c2onc3ccc(Cl)cc23)ccc1O | -91*
SMILES | aSyn 5UTR act
Cc1cc2ccccn2c1C(C[N+](=O)[O-])c1ccc(N(C)C)cc1 (stereo not drawn) | -80*
Cc1noc(C)c1COc1ccc(CC(=O)NCc2ccccc2)cc1 | 72
CC(C)c1ccc(C(=O)NNC(=O)C2C3CCC(C3)C2C(=O)O)cc1 (stereo not drawn) | -115*
O=C(NC(=S)Nc1cccc2[nH]ncc12)c1ccccc1 | -176*
COc1ccc(-c2n(CC(=O)OC3CC(C)CCC3C(C)C)c3ccccc3[n+]2C)cc1 (stereo not drawn) | 101
CCNC(=O)NC(=O)C(C)Oc1ccc(Br)cc1Br (stereo not drawn) | -78*
CC1CCc2nc(/C(C#N)=C/c3ccncc3)sc2C1 (stereo not drawn) | -114*
O=C(NCCc1ccccc1)C(=O)c1c[nH]c2ccccc12 | -200*
O=C(COc1ccc2oc(-c3ccccc3)cc(=O)c2c1)NCc1ccco1 | -127*
COc1ccc(-c2coc3cc(OC(=O)N4CCOCC4)ccc3c2=O)cc1 | -67*
CCc1nnc(NC(=O)c2ccc(S(=O)(=O)N(C)c3ccccc3)cc2)o1 | 56
CCCCN(C)C(=O)c1cc2cc3ccc(OC)cc3nc2o1 | -114*
C/C(=N\NC(=O)c1c([N+](=O)[O-])c(C)nn1C)c1ccc(NC(=O)C2CCCC2)cc1 | 81
COc1ccc(S(=O)(=O)N2c3cc(Cl)ccc3Oc3nc4ccccc4nc32)cc1 | 100
O=C1Nc2cc(C(=O)NCCCN3CCCC3)ccc2S/C1=C\c1ccccc1 | -94*
Cc1ccccc1Nc1nc2ccccc2s1 | -220*
O=C(Nc1nc(-c2ccc3c(c2)OCCO3)cs1)c1ccco1 | -77*
O=C(N/N=C/C=C/c1ccccc1)c1ccccn1 | -166*
COc1ccc(-n2cnc3cc(N)ccc32)cc1 | -75*
COc1ccccc1-n1cnc2sc(-c3ccccc3)cc2c1=O | -142*
Cc1csc(NC(=O)Cc2ccc(F)cc2)n1 | -65*
COc1ccc(C(=O)Nc2nc(-c3cccs3)cs2)cc1 | -91*
CC(=C/c1ccc(C(C)C)cc1)/C=N/NC(=O)c1ccncc1 | -110*
CC(=O)c1cc(NC(=O)c2ccc(C)cc2)c(=O)oc1/C=C/N(C)C | -78*
COc1cccc2c1C(=O)c1c(O)c3c(c(O)c1C2=O)C[C@](O)(C(C)=O)C[C@H]3O[C@@H]1C[C@@H](N)[C@@H](O)[C@@H](C)O1 | 111
SMILES | aSyn 5UTR act
Cc1ccc2nc(N(CCN3CCOCC3)C(=O)CCS(=O)(=O)c3ccccc3)sc2c1 | -93*
CN(C)c1ccc(/C=C/C=C2/SC(=S)N(c3ccccc3)C2=O)cc1 | -76*
CC1=C(C(=O)Nc2ccccn2)C(c2ccc(Cl)cc2)NC(=S)N1 (stereo not drawn) | -122*
Cc1ccc(C(=O)Nc2ccnc(-c3cccnc3)n2)cc1 | -269*
CSc1cccc(NC(=O)c2c(Cl)cnn2C)c1 | -89*
Cc1cc(N)n(-c2nc3ccccc3s2)n1 | -157*
O=C(NCC(=O)N1CCc2ccccc2C1)c1ccccc1Cl | -101*
Cc1c(C(=O)Nc2nnc(C(F)(F)F)s2)oc2ccccc12 | -236*
COc1ccc(C(=O)C(CN2CCOCC2)c2ccccc2)cc1 (stereo not drawn) | -80*
CSCC[C@@H](C(=O)Nc1ccc2c(c1)OCCO2)N1Cc2ccccc2C1=O | -85*
O=C(Nc1ccc2ccccc2n1)c1ccccc1 | -74*
CCCCCn1nc(C)c(/C=N/NC(=O)c2ccoc2C)c1C | -171*
C(=N\Nc1ccc2ccccc2n1)/c1ccc2c(c1)OCCO2 | 108
O=c1[nH]cnc2cc(-c3ccccc3)sc12 | -95*
O=C(Nc1cccc(Cl)c1)N1CCc2ccccc2C1 | -185*
CN1CCN(C(=O)/C=C/c2ccc([N+](=O)[O-])o2)CC1 | -83*
Cc1cc(N2CCOCC2)nc2ccc(NC(=O)CCC(=O)N3CCCCC3)cc12 | -90*
CC(=O)c1ccc(NC(=O)c2cnn3ccccc23)cc1 | 79
CC(C)(C)c1ccc(N2C(=O)Cc3c2nc(N)c(C#N)c3N)cc1 | -109*
Cc1cc(C)nc(SC/C=C/c2ccccc2)n1 | -89*
CC(=O)Nc1nc2c(C)cc(NC(=O)C3CCCCC3)cc2s1 | -96*
CCOC(=O)CCSc1nc(C)c2cc(C)ccc2n1 | -87*
Nc1nc2c(C(=O)N3CCOCC3)nnn2c2ccccc12 | -66*
Cc1ccc(C)c(NC(=O)CSc2nccn2Cc2ccco2)c1 | -78*
O=C(CSCc1ccccc1)N1CCN(c2ccccc2)CC1 | -103*
SMILES | aSyn 5UTR act
COc1cc(N=Nc2ccc3ccccc3c2)ccc1O | -144*
CCOc1cccc(-c2cc(C(=O)NN)[nH]n2)c1 | -64*
O=C1/C(=C\Nc2ccc(OC(F)(F)F)cc2)CCN1c1ncccn1 | -201*
Clc1ccc(/C=N/Nc2ccccn2)cc1 | -163*
O=C(Nc1cccc(NC(=O)c2ccccc2Cl)c1)c1ccc([N+](=O)[O-])o1 | 86
CN(C)CCCN(C(=O)c1ccc2c(c1)CCCC2)c1nc2ccc(Cl)cc2s1 | -70*
Cc1ccc(N/C=C(/C#N)c2ccsc2)cc1C | -172*
COc1cc(OC)cc(-c2nc3ccccc3s2)c1 | -286*
COc1ccc(/C=C2\SC(=S)N(CCCC(=O)NNC(=O)c3ccccc3O)C2=O)cc1 | 75
CCCCOc1ccc(-c2cn3ccccc3n2)cc1[N+](=O)[O-] | -129*
CCOc1cc(CNc2ccc3c(c2)CCC3)ccc1O | -119*
CN=C1S/C(=C\c2ccc(SC)cc2)C(=O)N1C | -98*
O=C(Nc1scc(-c2ccc(F)cc2)c1C(=O)O)c1ccco1 | -77*
CC(C(=O)N1CCCCC1)n1sc2ccccc2c1=O (stereo not drawn) | -134*
